Reference: PubChem BioAssay (NCATS)
Where “and” joins values, the source holds several entries; their conditions need not be identical. Equal values may be shown once. Inconclusive results are not listed. Entries that show only a call come without a potency. Unmarked numbers belong to inactive results. Calls of active or inactive are those of the source. The call rests on the fitted dose curve; in most records, active means well fitted curve in the direction sought with a large enough effect; inconclusive means small, poorly fitted or top-dose-only effect, or another doubt; inactive means no such curve, though single readings can be large; an effect the other way counts as inactive or inconclusive.

Columns and labels:
[1] = tested on: JEG-3; assay: Primary qHTS to identify gynecologic anti-cancer compounds using libraries of approved drugs and bioactive compounds (AID 1345084); conditions: Gynecologic cancer cell panel viability, ATPlite luminescence, 48 h; series mostly up to 57.5 µM; further: nearly all actives have a fitted effect of over 55% in size
Summary of the method: (§1)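 Cytotoxicity screen measuring ATP content by luciferase luminescence. Each compound is applied at five concentrations for 48 h at 37 C with 5% CO2.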

[2] = tested on: OV90; assay: as above; conditions: Gynecologic cancer cell panel viability, ATPlite luminescence, 48 h; series mostly up to 57.5 µM
Summary of the method: as §1

[3] = tested on: PA-1; assay: as above; conditions: Gynecologic cancer cell panel viability, ATPlite luminescence, 48 h; series mostly up to 57.5 µM
Summary of the method: as §1

[4] = tested on: SKOV3; assay: as above; conditions: Gynecologic cancer cell panel viability, ATPlite luminescence, 48 h; series mostly up to 57.5 µM
Summary of the method: as §1

[5] = tested on: Tov-21-G; assay: as above; conditions: Gynecologic cancer cell panel viability, ATPlite luminescence, 48 h; series mostly up to 57.5 µM
Summary of the method: as §1

[6] = tested on: Tov112D; assay: as above; conditions: Gynecologic cancer cell panel viability, ATPlite luminescence, 48 h; series mostly up to 57.5 µM
Summary of the method: as §1

[7] = Drug repurposing screens with cells derived from glioblastoma tumor samples (AID 1345199); conditions: GBM patient neurospheres viability, ATP luminescence, 48 h; further: nearly all actives have a fitted effect of over 40% in size; further: potency means the concentration at half of the fitted maximal effect
Summary of the method: (§2)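 Primary testing used CD133+ neurospheres from four GBM patients, seven concentrations, 48 h exposure and ATP-based viability; confirmation added three slower-growing patient lines.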

[8] = tested on: astro; assay: as above; conditions: viability, ATP luminescence, 48 h; series mostly up to 45.9 µM
Summary of the method: as §2

[9] = at 45.9 µM (top of the series), tumour line B
[10] = at 45.9 µM (top of the series), tumour line D
[11] = at 46 µM (top of the series), tumour line A
[12] = at 46.1 µM (top of the series), tumour line C
[13] = at 20 µM (top of the series), tumour line C
[14] = at 21.2 µM (top of the series), tumour line B
[15] = at 21.2 µM (top of the series), tumour line D
[16] = at 21.3 µM (top of the series), tumour line A

Row | SMILES | Potency [1] | Potency [2] | Potency [3] | Potency [4] | Potency [5] | Potency [6] | activity, negative = cell killing [7, 9] | activity, negative = cell killing [7, 10] | activity, negative = cell killing [7, 11] [%] | activity, negative = cell killing [7, 12] | Potency ([7]; tumour line A) | activity, negative = cell killing [7, 13] [%] | activity, negative = cell killing [7, 14] [%] | activity, negative = cell killing [7, 15] [%] | activity, negative = cell killing [7, 16] [%] | Potency [8]
1 | CN1CCN(c2c(F)cc3c(=O)c(C(=O)O)cn4c3c2OCN4C)CC1 | inactive | inactive | inactive | inactive | inactive | inactive | 0.422% | -17.1% | -24 | 18% |  |  |  |  |  | 
2 | CCN(C)C(=O)Oc1cccc([C@H](C)N(C)C)c1 | inactive | inactive | inactive | inactive | inactive | inactive | -13.1% | -25.1% |  | -30% | 20 µM (active) |  |  |  |  | 
3 | CCC(C)(C)c1ccc(CC(C)CN2C[C@@H](C)O[C@@H](C)C2)cc1 (stereo partly specified) | inactive | inactive | inactive | inactive | inactive | inactive |  |  |  |  |  |  |  |  |  | 
4 | Nc1ccc(S(=O)(=O)Nc2ccccn2)cc1 | inactive | inactive | inactive | inactive | inactive | inactive |  |  |  |  |  | -7.01 | 0.146 | 5.31 | -9.41 | 
5 | CCn1cc(C(=O)O)c(=O)c2cc(F)c(N3CCN(C)CC3)cc21 | inactive | inactive | inactive | inactive | inactive | inactive | -12.6% | -0.981% |  | -19.8% |  |  |  |  |  | 
6 | O=C(NCC1CN(c2ccc(N3CCOCC3=O)cc2)C(=O)O1)c1ccc(Cl)s1 (stereo unspecified) | inactive | inactive | inactive | inactive | inactive | inactive |  |  |  |  |  |  |  |  |  | 
7 | CCCc1cc(C(N)=S)ccn1 | inactive | inactive | inactive | inactive | inactive | inactive | -7.71% | -14.3% |  | 5.43% |  |  |  |  |  | 
8 | NC(=O)c1cccnc1 | inactive | inactive | inactive | inactive | inactive | inactive | -7.44% | -0.242% | -16 | 4.44% |  |  |  |  |  | inactive
9 | COc1ccc(C(=O)CC(=O)c2ccc(C(C)(C)C)cc2)cc1 | inactive | inactive | inactive | inactive | inactive | inactive |  | -26.5% |  | 3.24% |  |  |  |  |  | 
10 | CC(C)C1CCC(C(=O)N[C@H](Cc2ccccc2)C(=O)O)CC1 (stereo partly specified) | inactive | inactive | inactive | inactive | inactive | inactive | -7.58% | 5.65% | -15.4 | -13.4% |  |  |  |  |  | inactive
11 | CC(C)Cn1cnc2c(N)nc3ccccc3c21 | inactive | inactive | inactive | inactive | inactive | inactive | -23.5% |  |  |  |  |  |  |  |  | 
12 | O=S(=O)(c1cccc2cnccc12)N1CCCNCC1 | inactive | inactive | inactive | inactive | inactive | inactive | -0.368% | -10.7% | -20.9 | -21.1% |  |  |  |  |  | 
13 | Cc1noc(NS(=O)(=O)c2ccc(N)cc2)c1C | inactive | inactive | inactive | inactive | inactive | inactive | -5.33% and -3.65% | -24.3% and -9.55% | -16.5 | -22.2% and -6.01% |  |  |  |  |  | inactive
14 | CC[C@H](NC(C)C)[C@H](O)c1ccc(O)c2[nH]c(=O)ccc12 | inactive | inactive | inactive | inactive | inactive | inactive | -9.21% | -7.02% | -27 | 18.7% |  |  |  |  |  | 
15 | Cn1c(=O)c2c(ncn2CC(O)CO)n(C)c1=O (stereo unspecified) | inactive | inactive | inactive | inactive | inactive | inactive |  |  |  |  |  | 1.09 | 1.11 | 1.54 | 3.02 | 
16 | CO[C@@H]1[C@@H](OC(N)=O)[C@@H](O)[C@H](Oc2ccc3c(O)c(NC(=O)c4ccc(O)c(CC=C(C)C)c4)c(=O)oc3c2C)OC1(C)C | inactive | inactive | inactive | inactive | inactive | inactive |  |  |  |  |  | -4.06 | -5.36 | -2.99 | -27.7 | 
17 | O=c1oc2c(O)c(O)cc3c(=O)oc4c(O)c(O)cc1c4c23 | inactive | inactive | inactive | inactive | inactive | inactive | -21.4% |  |  | -1.64% |  |  |  |  |  | 
18 | CNNCc1ccc(C(=O)NC(C)C)cc1 | inactive | inactive | inactive | inactive | inactive | inactive | -4.85% | -17.7% |  | -14.6% |  |  |  |  |  | 
19 | CCOC(=O)c1ccc(C#Cc2ccc3c(c2)C(C)(C)CCS3)nc1 | inactive | inactive | inactive | inactive | inactive | inactive |  |  |  |  |  |  |  |  |  | 
